From PubChem BioAssay come the findings set out here.

Each structure is given as a SMILES string. Active and inactive are the calls of the source.

The subject of assay [1] is PRMT1 (protein arginine N-methyltransferase 1). Briefly: PRMT1 binders on small-molecule microarrays, primary screen, biochemical, small-molecule microarray, 635 nm fluorescence (AID 1088).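 Note: binding of Prmt1 protein to compounds spotted on small-molecule microarray slides.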 To be noted: small-molecule microarray binding, higher = more signal.
The nature of assay [2]: yeast growth modulation, basal conditions, primary screen, YJM789 clinical isolate, OD600, 24 h (AID 1089).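 Note: growth of clinical yeast isolate S. cerevisiae YJM 789 seeded 1000 cells per well; test concentration not given here.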 To be noted: S. cerevisiae YJM789 growth, higher = more signal, called active from +8 up or from −8 down.
Assay [3] in a line: fission yeast growth modulation, primary screen, strain 972, OD600, 24 h, no modulator (AID 1090).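 Note: basal condition with compound alone and no growth modifier present; test concentration not given here.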 To be noted: S. pombe 972 growth, higher = more signal, called active from +8 up or from −8 down.
Assay [4] is described as follows: S. cerevisiae growth modulation with rapamycin, primary screen, strain BY4716, OD600, 96 h (AID 1091). Note: test concentration not given here. To be noted: higher = more signal, called active from +8 up or from −8 down.
Assay [5] has as its target Torsin-1A-interacting protein 2 (Homo sapiens) (UniProt Q8NFQ8). Briefly: LULL1 binders on small-molecule microarray, primary screen, cell lysate, human LULL1 lysate, 635/667 nm fluorescence (AID 1092).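 Note: probe is lysate of COS7 cells overexpressing human LULL1; score merges per-feature 667 nm fluorescence with signal-to-noise.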 Particulars: hLULL1 lysate binding, 635 nm fluorescence, higher = more signal.
Assay [6] is described as follows: E. coli growth modulation, two-sided OD650, primary screen, E. coli filamentation project, strain DRC41, 24 h (AID 1093).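 Note: MC1000 strain lacking acrAB efflux and sulA so SOS filamentation is blocked; test concentration not given here.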 To be noted: OD650, 24 h, higher = more signal, called active from +8 up or from −8 down.
A short description of assay [7]: small-molecule microarray binders of probe aLefty2, primary screen, biochemical, biotinylated probe, 635/667 nm fluorescence (AID 1094).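 Note: score merges spot fluorescence near 667 nm with spot signal-to-noise ratio.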 Particulars: higher = more signal.
For assay [8], the system named is Noggin (protein binding on small-molecule microarray). Briefly: Noggin binders on small-molecule microarray, primary screen, biochemical, 635/667 nm fluorescence (AID 1095).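 Note: score merges 667 nm feature fluorescence with signal to noise over triplicate slides.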 Particulars: 635 nm fluorescence, higher = more signal.
Assay [9] concerns the target Neurogenic locus notch homolog protein 3 (Homo sapiens) (UniProt Q9UM47). Put plainly: NOTCH3 binders on small-molecule microarray, primary screen, biochemical, 635/667 nm fluorescence (AID 1096). To be noted: NOTCH3 binding, 635 nm fluorescence, higher = more signal.
A short description of assay [10]: small-molecule microarray binders of probe aEGFR, primary screen, biochemical, biotinylated probe, 635/667 nm fluorescence (AID 1097).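 Note: probe is a biotinylated anti-EGFR antibody binding compounds printed on slides; score combines fluorescence near 667 nm and signal to noise of each spot.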 To be noted: higher = more signal.

Chain of Neurogenic locus notch homolog protein 3 (Homo sapiens) (Q9UM47 whole entry, looked up): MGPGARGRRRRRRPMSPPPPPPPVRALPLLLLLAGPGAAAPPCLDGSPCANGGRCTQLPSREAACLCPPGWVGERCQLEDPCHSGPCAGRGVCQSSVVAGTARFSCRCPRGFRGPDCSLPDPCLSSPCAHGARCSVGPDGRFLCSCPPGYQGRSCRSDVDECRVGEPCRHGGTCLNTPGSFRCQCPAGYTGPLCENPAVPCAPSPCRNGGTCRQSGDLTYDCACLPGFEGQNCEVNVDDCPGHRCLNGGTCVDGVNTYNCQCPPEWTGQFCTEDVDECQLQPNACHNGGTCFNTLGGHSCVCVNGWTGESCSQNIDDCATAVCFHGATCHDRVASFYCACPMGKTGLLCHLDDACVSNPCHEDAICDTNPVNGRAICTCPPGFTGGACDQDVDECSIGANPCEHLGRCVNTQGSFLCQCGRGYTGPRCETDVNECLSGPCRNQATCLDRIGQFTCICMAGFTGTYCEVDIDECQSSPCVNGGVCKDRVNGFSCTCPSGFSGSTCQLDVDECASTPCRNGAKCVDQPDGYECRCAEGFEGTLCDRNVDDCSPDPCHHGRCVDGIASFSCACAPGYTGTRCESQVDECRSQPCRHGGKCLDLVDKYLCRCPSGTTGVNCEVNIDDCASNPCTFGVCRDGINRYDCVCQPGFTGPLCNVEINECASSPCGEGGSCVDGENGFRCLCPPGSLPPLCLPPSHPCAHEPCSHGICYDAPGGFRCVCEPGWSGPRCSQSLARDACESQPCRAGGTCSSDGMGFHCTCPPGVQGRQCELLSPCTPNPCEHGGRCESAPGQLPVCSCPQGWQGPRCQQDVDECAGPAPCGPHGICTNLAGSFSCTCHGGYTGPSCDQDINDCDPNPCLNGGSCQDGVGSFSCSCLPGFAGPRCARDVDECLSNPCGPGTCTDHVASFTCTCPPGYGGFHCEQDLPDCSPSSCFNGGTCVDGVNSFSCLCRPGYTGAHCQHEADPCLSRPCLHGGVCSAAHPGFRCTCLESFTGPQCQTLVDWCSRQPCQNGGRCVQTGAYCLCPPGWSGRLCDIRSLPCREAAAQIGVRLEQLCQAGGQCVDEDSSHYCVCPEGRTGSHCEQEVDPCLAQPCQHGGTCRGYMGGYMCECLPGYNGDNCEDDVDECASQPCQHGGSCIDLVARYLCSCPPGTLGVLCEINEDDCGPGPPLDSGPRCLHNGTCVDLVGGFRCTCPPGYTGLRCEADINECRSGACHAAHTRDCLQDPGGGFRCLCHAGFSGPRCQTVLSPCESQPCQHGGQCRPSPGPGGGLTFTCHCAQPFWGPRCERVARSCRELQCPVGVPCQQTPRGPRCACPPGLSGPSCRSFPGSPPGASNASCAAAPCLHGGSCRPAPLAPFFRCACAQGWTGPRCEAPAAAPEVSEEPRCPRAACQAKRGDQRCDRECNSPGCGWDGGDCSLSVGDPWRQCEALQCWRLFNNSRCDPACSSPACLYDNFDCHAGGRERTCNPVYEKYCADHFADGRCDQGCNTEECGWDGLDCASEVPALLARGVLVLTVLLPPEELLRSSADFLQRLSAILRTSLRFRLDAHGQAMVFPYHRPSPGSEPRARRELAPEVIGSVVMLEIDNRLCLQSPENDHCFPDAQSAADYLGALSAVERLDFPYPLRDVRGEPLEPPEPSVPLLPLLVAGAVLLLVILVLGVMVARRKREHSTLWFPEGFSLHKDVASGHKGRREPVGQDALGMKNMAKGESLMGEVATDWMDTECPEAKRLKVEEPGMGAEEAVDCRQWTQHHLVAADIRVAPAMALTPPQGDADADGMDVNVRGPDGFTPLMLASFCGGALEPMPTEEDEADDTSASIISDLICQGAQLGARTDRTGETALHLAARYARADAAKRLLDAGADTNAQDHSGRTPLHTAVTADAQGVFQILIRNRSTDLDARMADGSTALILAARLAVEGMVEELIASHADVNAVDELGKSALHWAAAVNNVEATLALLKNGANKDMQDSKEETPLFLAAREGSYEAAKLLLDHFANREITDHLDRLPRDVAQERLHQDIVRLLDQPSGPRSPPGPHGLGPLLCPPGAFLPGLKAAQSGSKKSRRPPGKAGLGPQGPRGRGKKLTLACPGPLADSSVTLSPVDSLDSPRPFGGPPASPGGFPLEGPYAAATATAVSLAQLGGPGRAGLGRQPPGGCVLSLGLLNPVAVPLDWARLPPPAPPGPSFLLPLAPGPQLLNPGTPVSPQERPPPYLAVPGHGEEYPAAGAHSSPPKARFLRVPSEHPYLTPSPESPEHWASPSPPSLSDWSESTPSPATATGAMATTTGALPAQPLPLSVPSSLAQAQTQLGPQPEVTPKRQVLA
Chain of Torsin-1A-interacting protein 2 (Homo sapiens) (Q8NFQ8 whole entry, looked up): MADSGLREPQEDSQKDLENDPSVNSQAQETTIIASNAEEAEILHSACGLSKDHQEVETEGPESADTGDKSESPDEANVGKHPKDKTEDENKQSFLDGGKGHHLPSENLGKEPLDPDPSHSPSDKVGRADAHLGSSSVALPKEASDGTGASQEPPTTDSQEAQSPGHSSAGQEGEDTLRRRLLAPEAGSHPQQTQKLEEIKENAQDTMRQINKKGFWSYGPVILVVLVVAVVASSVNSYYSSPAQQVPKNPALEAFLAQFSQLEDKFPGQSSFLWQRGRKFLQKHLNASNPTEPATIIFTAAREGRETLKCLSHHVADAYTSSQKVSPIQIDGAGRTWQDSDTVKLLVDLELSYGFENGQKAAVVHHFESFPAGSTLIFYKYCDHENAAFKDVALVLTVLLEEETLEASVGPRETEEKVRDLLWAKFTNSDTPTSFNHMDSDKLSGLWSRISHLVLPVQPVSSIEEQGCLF

`COCCOC(=O)N1C(=O)[C@@]2(c3ccccc31)[C@H](c1ccccc1OCCO)N1[C@H](c3ccccc3)[C@H](c3ccccc3)OC(=O)[C@H]1[C@@H]2C(N)=O`: the composite z-score is 1.56 in assay [1]; 2.89 in [5]; 0.198 in assay [7]; 0.463 in assay [8]; 1.08 in [9]; 0.0258 in assay [10]. In addition, the z-score in assay [2] is 1.83 (inactive); in assay [3] it was 1.54 (inactive); in [4], 3.59 (inactive); in assay [6] it was 0.0834 (inactive).

`O=c1cccc(-c2ccco2)o1`: the composite z-score in [1] was 1.29; in [5] it was 0.108; in assay [7], -0.0963; in assay [8] it was 1.32; in assay [9], 0.832; in [10], 0.0023. In addition, the z-score in [2] was -0.445 (inactive); in assay [3], -0.311 (inactive); in assay [4], 0.167 (inactive); in assay [6], -0.696 (inactive).

For the compound `COCCOC(=O)N1C(=O)[C@@]2(c3cc(C#CCC(C(=O)OC)C(=O)OC)ccc31)[C@H](c1ccc(O)cc1)N1[C@H](c3ccccc3)[C@H](c3ccccc3)OC(=O)[C@H]1[C@@H]2C(=O)NC[C@H](O)c1ccccc1`, the composite z-score is 1.38 in assay [1]; 2.75 in [5]; -0.0788 in assay [7]; 0.171 in assay [8]; 0.68 in [9]; 0.0153 in assay [10]. For the same compound, the z-score is 0.326 (inactive) in [2], -0.371 (inactive) in [3], 0.875 (inactive) in assay [4] and 1.81 (inactive) in assay [6].

For the compound `COCCOC(=O)N1C(=O)[C@@]2(c3cc(C#CC4=CCCCC4)ccc31)[C@H](c1ccc(O)cc1)N1[C@H](c3ccccc3)[C@H](c3ccccc3)OC(=O)[C@H]1[C@@H]2C(=O)NC[C@H](O)c1ccccc1`, the composite z-score in assay [1] is 1.56; in assay [5], 2.51; in assay [7], -0.003; in assay [8], 0.782; in assay [9], 1.07; in assay [10] it was 0.0397. Further, the z-score in assay [2] is 1.44 (inactive); in assay [3], 0.236 (inactive); in [4] it was 3.15 (inactive); in assay [6], 0.12 (inactive).

Turning to `CC(C)[C@H]1NC(=O)[C@@]23C(=O)N[C@@H](Cc4ccccc4)C2[C@H](C)[C@@]2(C)O[C@H]2C3/C=C/CCC/C=C/CNC(=O)[C@H](Cc2ccccc2)NC1=O` (stereo not given in full), the composite z-score in assay [1] was 0.776; in assay [5], 2.47; in [7], -0.232; in [8], 1.22; in assay [9], 0.419; in [10], -0.161. Also, the z-score was 0.249 (inactive) in assay [2], -1.4 (inactive) in assay [3], -0.622 (inactive) in [4] and 0.139 (inactive) in [6].

With `COCC(=C=CC[C@H](O)c1cccc(OCCO)c1)C[C@H](O)COCc1ccccc1`, the composite z-score in assay [1] was determined as 0.949; in assay [5] it was 2.22; in assay [7], 0.084; in assay [8] it was 0.546; in assay [9], 0.237; in [10], 0.0167. Further, the z-score in [2] was -0.244 (inactive); in [3], -1.43 (inactive); in [4], -0.271 (inactive); in assay [6] it was -0.142 (inactive).

Turning to `O=C1C[C@@](C(=O)NCc2ccccc2)(c2ccc([N+](=O)[O-])cc2)[C@@H](c2ccc(CO)cc2I)N1CC12CC3CC(CC(C3)C1)C2`, the composite z-score in assay [1] is 1.55; in assay [5], 2.61; in [7], 0.0578; in [8], 1.8; in assay [9], 1.09; in assay [10], 0.0042. The z-score in [2] was -0.369 (inactive); in assay [3], -0.613 (inactive); in [4], 2.84 (inactive); in assay [6], -0.343 (inactive).

As to `O=C(O)[C@H]1C[C@H]2C(=O)N[C@@H](Cc3ccccc3)C(=O)N2[C@H]1c1cccc(OCCO)c1`, the composite z-score in assay [1] came to 1.46; in assay [5], 2.14; in [7] it was 0.127; in assay [8], 1.74; in assay [9] it was 0.814; in [10], 0.206. The z-score was 0.893 (inactive) in [2], -1.11 (inactive) in [3], -0.629 (inactive) in [4] and 0.446 (inactive) in assay [6].

With `CCOC(=O)C1=CCN(S(=O)(=O)c2ccc(C)cc2)C1c1ccccc1` (stereo not given), the composite z-score amounted to 1.03 in assay [1]; 2.93 in assay [5]; 0.38 in assay [7]; 0.216 in assay [8]; 0.821 in assay [9]; 0.227 in [10]. The z-score in assay [2] is -1.76 (inactive); in assay [3], -0.849 (inactive); in assay [4] it was 0.318 (inactive); in [6], -0.4 (inactive).

With `CC(C)[C@H]1NC(=O)[C@@]23C(=O)N[C@@H](Cc4ccccc4)C2[C@H](C)[C@@]2(C)O[C@H]2C3/C=C/C/C=C\CNC(=O)[C@H](Cc2ccccc2)NC1=O` (stereo not given in full), the composite z-score is 1.53 in [1]; 2.68 in [5]; -0.052 in [7]; 0.877 in assay [8]; 1.08 in assay [9]; 0.0354 in assay [10]. Also, the z-score was -0.155 (inactive) in assay [2], -0.228 (inactive) in [3], 0.246 (inactive) in assay [4] and 0.317 (inactive) in assay [6].

Turning to `C=CCNC(=O)[C@@H]1[C@H]2C(=O)O[C@H](c3ccccc3)[C@H](c3ccccc3)N2[C@H](c2ccc(O)cc2)[C@@]12C(=O)Nc1ccc(C#CCC(C(=O)OC)C(=O)OC)cc12`, the composite z-score was 1.55 in [1]; 2.32 in assay [5]; 0.0539 in [7]; 0.482 in assay [8]; 0.387 in [9]; -0.187 in assay [10]. The z-score was 1.66 (inactive) in assay [2], 0.918 (inactive) in assay [3], 1.12 (inactive) in assay [4] and -0.311 (inactive) in [6].

With `CC=CC(O)C1C=CC2C(=O)NC(=O)C2N1Nc1ccccn1` (stereo not given), the composite z-score is 1.36 in [1]; 0.871 in assay [5]; 0.0261 in [7]; 0.26 in assay [8]; 0.542 in assay [9]; -0.257 in assay [10]. Further, the z-score in assay [2] is 0.43 (inactive); in assay [3], 1.99 (inactive); in [4], 0.544 (inactive); in assay [6], -0.565 (inactive).

Take `C=CCC(OC(C)=O)[C@@H]1[C@@H](N(Cc2ccc(-c3cccc(C(F)(F)F)c3)o2)C(=O)c2ccc(C)cc2)c2cc(OCCCO)ccc2N1C(=O)Cc1ccc(OC)cc1` (stereo not given in full): the composite z-score was -0.118 in [1]; -0.639 in assay [5]; -0.131 in assay [7]; -0.0236 in assay [8]; -0.0141 in assay [9]; -0.0828 in assay [10]. Also, the z-score in assay [2] was 0.9 (inactive); in assay [3] it was 0.145 (inactive); in [4], 0.0453 (inactive); in assay [6], 1.34 (inactive).

As to `COc1ccc([Si](C)(C)[C@H]2[C@H](CC(=O)N3CCC[C@H]3CO)O[C@@]3(C(=O)N(Cc4ccc(N5CCC5=O)cc4)c4ccccc43)[C@@H]2C)cc1`, the composite z-score in [1] was 1.54; in assay [5] it was 2.42; in assay [7], -0.197; in assay [8], 1.65; in [9], 1.07; in assay [10], -0.0578. In addition, the z-score in [2] was -0.647 (inactive); in assay [3], -1.59 (inactive); in assay [4] it was -1.31 (inactive); in assay [6] it was 0.13 (inactive).
